# DT40 TDP1 CPT: growth inhibition of DT40 Tdp1-/-;hTDP1 cells with camptothecin (screen for TDP1 inhibitors); chicken DT40 Tdp1-/-;hTDP1 cells + 20 nM CPT, ATP luminescence, 48 h; 420,000 tested, 12% active; Potency, µM (top dose mostly 46.2 µM), inactives show at the highest dose activity change, negative = growth inhibition, usual class: inhibitors; further: potency means the concentration at half of the fitted maximal effect; nearly all actives have a fitted effect of over 55% in size
#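 Cell growth measured by CellTiter-Glo luminescence after a minimum 48 h, 37 C compound exposure with 20 nM CPT in Tdp1-knockout DT40 cells stably expressing hTDP1, seeded 400/well; qHTS titration format.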
# TDP1 cell noCPT: qHTS for Inhibitors of human tyrosyl-DNA phosphodiesterase 1 (TDP1): qHTS in cells in absence of CPT; Potency, µM (series often up to 46.2 µM), without a hit: at the highest dose activity change, negative = growth inhibition, most hits filed as inhibitors; 420,000 tested, 15% active; DT40 Tdp1-/- hTDP1 cells, no CPT, ATP luminescence, 48 h; further: potency means the concentration at half of the fitted maximal effect; nearly all actives have a fitted effect of over 55% in size
#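 No-CPT arm: Tdp1-/-;hTDP1 DT40 cells (400/well) plus compounds, incubated ≥48 hr at 37 °C. Readout CellTiter-Glo luminescence.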
# ELG1 repair inh: inhibitors of ELG1-dependent DNA repair in HEK293T cells. HEK293T ELG1-luciferase reporter, luminescence, 16 h; DNA damage induced by 5-fluorouridine. Potency, µM (top dose mostly 46.1 µM), without a hit: at the highest dose activity change, negative = inhibition, most hits filed as inhibitors. 330,000 tested, 2.3% active; further: potency means the concentration at half of the fitted maximal effect; nearly all actives have a fitted effect of over 55% in size
#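 In this reporter screen, reduction of luminescence relative to DMSO vehicle indicated activity. Compounds and 5-fluorouridine were added together to 2,000 cells per well, incubated for 16 hr at 37 °C, then developed with ONE-Glo.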
# TDP1 block: blocks human tyrosyl-DNA phosphodiesterase 1; recombinant TDP1, AlphaScreen DNA substrate cleavage; Potency, µM (series often up to 130 µM), without a hit: at the top dose activity change, negative = inhibition, usual class: inhibitors; 350,000 tested, 0.28% active; AID 485290; further: potency means the concentration at half of the fitted maximal effect; nearly all actives have a fitted effect of over 40% in size
# Target sequence (Q9NUW8 whole entry, looked up): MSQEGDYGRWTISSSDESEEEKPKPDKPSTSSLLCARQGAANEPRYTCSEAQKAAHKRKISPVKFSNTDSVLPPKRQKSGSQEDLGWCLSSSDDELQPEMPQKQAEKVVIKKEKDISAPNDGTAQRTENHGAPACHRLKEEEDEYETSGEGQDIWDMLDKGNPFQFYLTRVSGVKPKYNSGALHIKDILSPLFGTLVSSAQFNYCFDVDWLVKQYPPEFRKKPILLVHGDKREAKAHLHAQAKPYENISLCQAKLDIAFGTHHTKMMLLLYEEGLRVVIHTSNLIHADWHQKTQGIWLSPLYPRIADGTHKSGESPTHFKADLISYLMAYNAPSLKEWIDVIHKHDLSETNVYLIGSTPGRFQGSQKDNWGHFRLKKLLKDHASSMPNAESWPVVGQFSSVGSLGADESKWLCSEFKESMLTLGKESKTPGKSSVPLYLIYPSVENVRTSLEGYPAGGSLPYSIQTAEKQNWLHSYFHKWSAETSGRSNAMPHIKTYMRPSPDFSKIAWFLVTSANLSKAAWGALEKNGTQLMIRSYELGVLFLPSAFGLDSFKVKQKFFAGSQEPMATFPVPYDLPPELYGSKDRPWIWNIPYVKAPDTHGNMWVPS
#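 Enzyme-compound mixtures sat 15 min at room temperature, followed by a 5 min reaction with 15 nM final substrate and 10 min with AlphaScreen beads. Recombinant human Tdp1 was used at 1 nM final.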
# Giardia kill: Giardia lamblia killing. 340,000 tested, 0.15% active. activity change, % at 7.66 µM, hits read low. Giardia lamblia trophozoite viability. AID 540267; in the data active means activity change below about -80%; inconclusive means between about -30% and that limit;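 further: parasites exposed to compound for two days anaerobically before the ATP read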
#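 Luminescent ATP signal served as the viability read-out, measured 15-30 min after adding ATP detection reagent to trophozoites that had been incubated with compounds for 48 hrs at 37 deg C anaerobically at 100 cells/well.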
# IL1B secr inh: inflammasome signaling inhibition, IL-1 beta readout | 360,000 tested, 4.7% active | activity change, % at 57.5 µM | THP-1 LPS/ATP IL-1B secretion, AlphaLISA, 16 h; hits give low values; in the data active means activity change below about -50%; inconclusive means mostly about -30% to -49%
#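 Secreted IL-1B measured by AlphaLISA bead assay after 16 h compound exposure of THP-1 cells; compounds (final up to 57.5 uM) added 1 h before LPS (250 ng/mL) and ATP (1.25 mM) stimulation; lower signal means less secretion.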
# * hit, by the source's call; i = inactive; ? = inconclusive; . = no result given; [ ] = another dose, or the depositor's remark. In the library only some 19% were active in any assay of this set; here they are far more common. Unless noted, the call rests on the fitted dose curve; in most records, active means well fitted curve in the direction sought with a large enough effect; inconclusive means small, poorly fitted or top-dose-only effect, or another doubt; inactive means no such curve, though single readings can be large; an effect the other way counts as inactive or inconclusive. On the % scale 0 is the no-effect control and ±100 the full control effect.
SMILES,DT40 TDP1 CPT,TDP1 cell noCPT,ELG1 repair inh,TDP1 block,Giardia kill,IL1B secr inh
O=C(CNS(=O)(=O)/C=C/c1ccccc1)OCC(=O)N1CCC(Cc2ccccc2)CC1,-10.9%,-28.6%,-1.6%,3.8%,-3.5,-84.5*
COc1ccc(CNC(=O)CN2CCN(c3ccc(F)cc3)CC2)cc1,-4.4%,-4.9%,-27.7%,.,-5.3,-1.9
Cc1c(C)n(CCN(C)C)c2ccc(C(=O)OCCN(C)C)cc12,?,21.1µM*,-12.2%,1.6%,5.7,-25.0
CCn1c(=O)c(CCC(=O)NCCN2CCOCC2)c(C)c2c(C)nn(-c3ccccc3)c21,20.6µM*,?,-20.4%,4.9%,-10.2,-15.2
Cc1cc(Br)ccc1NC(=O)c1ccc(NS(=O)(=O)c2c(C)noc2C)cc1,-9.2%,-23.7%,.,0.0%,.,.
COc1ccc(C2Nc3ccccc3C(=O)N2Cc2cccc3ccccc23)cc1COc1ccc(NC(C)=O)cc1 (configuration not stated),.,.,.,2.2%,.,.
CCOc1ccc2nc(N3CCN(C(=O)c4ccc(S(=O)(=O)CC)cc4)CC3)sc2c1,18.4µM*,18.4µM*,.,5.2%,.,.
CCc1ccc(-n2cnc3cc(C(=O)NCC(OC)OC)ccc32)cc1,-20.5%,14.1%,-2.4%,.,11.5,?
C/C(=C\C(=S)Nc1ccccc1)Nc1ccccc1,14.6µM*,16.4µM*,?,5.3%,0.5,6.2
CC[C@]12c3[nH]c4cc(-c5ccco5)ccc4c3CCN1C(=O)[C@@H](CC(=O)NCc1cccc(C(F)(F)F)c1)C[C@@H]2C(=O)N1CCN(C(=O)C2CC2)CC1,16.4µM*,?,?,1.8%[56.1 µM],?,0.0
COc1ccccc1-c1nccc(NCc2cccs2)n1,20.6µM*,?,.,.,.,.
COc1ccccc1CNC(=O)C1(C)CCN1C(=O)Cc1ccc(-c2ccccc2)cc1 (configuration not stated),16.4µM*,14.6µM*,.,.,.,-23.4
Cc1cccc2c(C(=O)N3CCN(c4ccccc4)CC3)cc(-c3ccncc3)nc12,2.59µM*,2.91µM*,-18.2%,3.2%,-5.2,5.6
CCOC(=O)c1[nH]c(CN2CCN(c3ccc(OC)cc3)CC2)c(C(=O)OCC)c1C,-23.5%,13µM*,18.3µM*,8.0%[0.0935 µM],7.9,20.2
Cc1nn(Cc2ccc(C(=O)NN)o2)c(C)c1Cl,-11.9%,-20.0%,?,6.2%,-3.3,3.5
O=C(CNC(=O)c1ccccc1F)OCc1cc(=O)n2ccsc2n1,19.2%,-1.7%,.,5.8%,.,.
Cc1csc(NC(=O)CSc2ncnc3ccccc23)n1,?,?,1.5%,0.8%,-2.6,-88.7*
COc1cccc(/C=N/NC(=O)c2ccccc2N(Cc2ccccc2)S(=O)(=O)c2ccccc2)c1OC,23.1µM*,18.4µM*,?,8.6%,4.3,-5.0
COc1ccc(-c2nnc(NC(=O)c3ccccc3[N+](=O)[O-])s2)c(OC)c1,16.4%,6.4%,23.9%,.,-13.2,-15.1
CC(=O)Nc1ccc(S(=O)(=O)N(CCCN2CCOCC2)Cc2cccs2)cc1,-2.9%,-3.8%,12.3%,0.0%,-7.7,1.4
CSc1ccc(CNCCCSc2ncccn2)cc1,?,-22.4%,-5.1%,.,-28.0,-68.5*
N#CC1(NC(=O)CN2C(=O)c3ccccc3C2=O)CCCCC1,10.8%,-10.0%,22.2%,0.1%,20.4,4.0
COc1ccc(Cl)cc1C(=O)Nn1c(C)nc2ccccc2c1=O,?,?,-3.7%,1.0%,-4.6,0.0
Cc1cccc(C(C)(C)C)c1OCCCCN1CCCC1,?,23.1µM*,?,-5.0%,0.2,-21.1
COc1ccc(S(=O)(=O)N2CCCCC2)cc1NC(=O)c1ccc(CS(C)(=O)=O)cc1,-5.9%,18.4µM*,10.1%,1.7%,2.1,-21.8
SMILES,DT40 TDP1 CPT,TDP1 cell noCPT,ELG1 repair inh,TDP1 block,Giardia kill,IL1B secr inh
CCN(CC)c1ccc(/C=C/c2ccc3ccc(OC)cc3[n+]2CC)cc1,0.0651µM*,0.184µM*,?,.,-12.8,-82.6*
COc1cc(NC(=O)CSc2nccn2C)cc(OC)c1OC,.,.,.,4.5%,.,.
Cc1ccccc1CS(=O)(=O)CCC(=O)NCCN1CCN(c2cccc(Cl)c2)CC1,23.1µM*,14.6µM*,-28.7%,3.9%,-4.4,?
O=C(NC1CCS(=O)(=O)C1)c1ccc(Br)s1 (configuration not stated),-3.8%,10.8%,8.4%,100µM*,0.6,9.9
CCN(Cc1ccccc1)S(=O)(=O)c1ccc(C(=O)N2CCN(c3nc4ccccc4s3)CC2)cc1,14.6µM*,9.2µM*,11.6µM*,0.0%,12.0,-18.6
CC(NC(=O)CN(C)CC(=O)Nc1ccc(Cl)cc1)c1ccc(F)cc1 (configuration not stated),?,18.4µM*,?,-0.6%,-2.5,?
O=C(Nc1ccc(Cl)c([N+](=O)[O-])c1)c1ccco1,-3.4%,?,9.4%,3.2%,19.4,26.7
CN1CCN(C(=O)c2ccc(Cl)c(S(=O)(=O)N3CCCCC3)c2)CC1,-15.4%,-11.7%,-16.6%,-4.8%,8.2,22.8
Cc1cc(C)nc(NC2=NCCN2C(=S)Nc2c(C)cccc2C)n1,-11.7%,-17.7%,23.0%,5.1%,-3.3,-19.7
CCN(C(=O)CSc1nc2ccccc2n1Cc1cc(C)ccc1C)c1ccccc1,16.4µM*,23.1µM*,.,1.2%,.,.

# Screens as filed in PubChem BioAssay.
